Most compounds without a hit are left out; they make up all but 2.6% or so of the library.
PABP1 MLLE inh – blocks PAM2 peptide binding to the PABP1 MLLE domain. 360,000 tested, 0.36% active. P11940. inhibition, % at 20 µM. AID 588489. GST-MLLE / FITC-PAM2 fluorescence polarization; in the data active = inhibition above about 35%, passing the limit was not always enough
PABP polyA inh – PABP-poly(A) binding inhibition | P11940 | PABP-poly(A) RNA binding, fluorescence polarization | calls only at 35 µM | 290,000 tested, 1% active;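 also: calls also rest on retests at 20 µM and on dose response follow-up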
PHOSPHO1 inh – PHOSPHO1 (human) inhibition. inhibition, % at 13.3 µM. 290,000 tested, 1.1% active. Q8TCT1. recombinant PHOSPHO1, absorbance phosphatase assay; in the data active = inhibition above about 60%
Target sequence (Q8TCT1 whole entry, looked up): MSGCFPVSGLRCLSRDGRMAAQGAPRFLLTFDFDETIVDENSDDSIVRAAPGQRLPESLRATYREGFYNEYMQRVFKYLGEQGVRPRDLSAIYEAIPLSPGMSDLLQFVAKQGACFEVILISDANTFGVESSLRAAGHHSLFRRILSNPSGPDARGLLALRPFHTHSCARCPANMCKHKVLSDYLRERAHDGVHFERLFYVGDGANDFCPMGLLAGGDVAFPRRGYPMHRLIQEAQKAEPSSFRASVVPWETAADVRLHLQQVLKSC
A3A deaminase – blocks human APOBEC3A ssDNA deamination; inhibition, % at 20 µM; 330,000 tested, 0.41% active; P31941; AID 493011; recombinant A3A, FAM/TAMRA ssDNA deamination fluorescence;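 active = at least 40% inhibition at 20 µM here, with at most 30% in a related deaminase screen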
A3G deaminase – blocks human APOBEC3G single-stranded DNA deamination. inhibition, % at 20 µM. 330,000 tested, 0.28% active. AID 493012. Q9HC16. recombinant A3G, ssDNA deamination FAM/TAMRA fluorescence;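 active = inhibition of at least 40% at 20 µM, with no more than 30% in the related APOBEC3A deaminase screen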
eIF4H inh – inhibitors of RNA binding by human eIF4H; eIF4H fluorescence polarization binding assay; inhibition, % at 35 µM; 290,000 tested, 0.94% active;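 also: calls also rest on retests at 20 µM and on dose response follow-up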
APOBEC3A confirm – confirmation of human APOBEC3A DNA deaminase inhibitors; AID 493151; recombinant A3A, ssDNA deaminase UDG fluorescence assay; inhibition, % at 20 µM; shares compounds with A3A deaminase; 1,400 tested, 63% active;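 active = inhibition reaching a set limit, 80% of the first screen's cutoff, at 20 µM in any replicate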
UDG ctr A3A – inhibits UDG, flagging false APOBEC3A inhibitors. shares compounds with A3A deaminase. UDG counterscreen, FAM/TAMRA uracil oligo fluorescence. inhibition, % at 20 µM. 1,000 tested, under 10 active. AID 504714
Numbers stand for hits; n = inactive; u = inconclusive; x = no result shown; + = active, no number. Unless noted, no rule for the calls is given here.

SMILES	PABP1 MLLE inh	PABP polyA inh	PHOSPHO1 inh	A3A deaminase	A3G deaminase	eIF4H inh	APOBEC3A confirm	UDG ctr A3A
CCOC(=O)Cc1cnc(NC(=O)CSc2nc(N)cc(N)n2)s1	n	n	n	n	n	n	x	x
COc1ccc(OCC(=O)NNC(=S)NC(=O)c2ccc([N+](=O)[O-])cc2)cc1	n	n	n	n	n	n	x	x
COc1ccc(C(=O)C[N+]2(C)CCOCC2)cc1	n	x	80	64	n	x	67	n
COC(=O)Cn1cc(/C=C/c2cc[n+](C)cc2)c2ccccc21	n	u	n	65.6	n	u	66.7	n
COc1cc(NS(=O)(=O)c2ccc(NC(=S)NC(=O)/C=C/c3ccco3)cc2)ncn1	n	n	n	55	n	n	73	n
CCN1C(=NCCOC)N[C@@H](c2ccccc2)[C@H](C(=O)OC)[C@H]1C	n	x	x	46	n	x	75	n
Cc1ccc(NC(=O)C(C)N2CCCc3ccccc32)cc1S(=O)(=O)N1CCOCC1 (centres undefined)	n	x	x	x	x	x	x	x
N#Cc1nc(-c2ccco2)oc1N1CCN(c2ccccc2)CC1	n	n	n	n	n	n	x	x
CCc1nnc(SCC(=O)Nc2ccc(N3CCOCC3)cc2)o1	n	n	n	n	n	n	x	x
COc1ccc(CCC(=O)Nc2cc(Cl)ccc2N2CCN(C)CC2)cc1	x	n	n	n	n	n	x	x
Cc1nc2c(=O)[nH]c(=S)[nH]c2[nH]c1=O	n	x	x	x	x	x	x	x
O=C(Nc1ccccc1F)c1ccc(CSc2ncccn2)cc1	n	n	n	69.7	n	n	55.2	n
O=S1(=O)C[C@H](N2CCC[C@@H]2CO)[C@@H](COCc2ccccc2)N1	n	x	x	x	x	x	x	x
Cc1ccc(-c2cnc3c(c2)C(=O)N([C@H](C)CO)C[C@H](C)[C@@H](CN(C)Cc2ccccc2F)O3)cc1	n	x	x	x	x	x	x	x
COc1cc(S(=O)(=O)N(Cc2ccccc2)CC2CCCO2)ccc1-n1cnnn1 (centres undefined)	n	n	n	n	n	n	x	x
CCN1CCN(c2ccc(S(=O)(=O)N3CCCCC3)cc2NC(=O)c2ccc([N+](=O)[O-])o2)CC1	n	x	x	53.1	n	x	33.4	x
O=C(Nc1cccc(Cl)c1)Nc1cc(S(=O)(=O)N2CCOCC2)ccc1N1CCCC1	n	n	n	n	n	n	x	x
CCC(=O)Nc1cccc(-c2nnc(SCC(=O)NCc3ccco3)n2C)c1	n	n	n	46.1	n	n	68.5	n
O=C1C=C(O)CC(c2ccco2)C1 (centres undefined)	n	+	n	46	n	104	53	n
O=C(NC(=S)Nc1ccc(N2CCOCC2)cc1)c1ccc(Cl)cc1	n	n	n	n	n	n	x	x
O=C(c1ccc(F)cc1)N1CCOCC1	n	n	n	n	n	n	x	x
CCCn1c(C)cc(C(=O)COC(=O)c2ccc[nH]c2=O)c1C	n	n	n	n	n	n	x	x
CN(C)c1ccc(C=C2SC(=S)N(Cc3ccco3)C2=O)cc1	n	x	x	x	x	x	x	x
Cc1ccc(NC(=S)N2CCN(S(=O)(=O)c3c(F)cccc3F)CC2)cc1C	n	n	n	n	n	n	x	x
Cn1c(=O)[nH]c2c(Cl)nccc21	n	n	n	n	n	n	x	x
SMILES	PABP1 MLLE inh	PABP polyA inh	PHOSPHO1 inh	A3A deaminase	A3G deaminase	eIF4H inh	APOBEC3A confirm	UDG ctr A3A
O=C(O)c1cc(-c2ccc(/C=C3\NC(=O)N(c4ccccc4)C3=O)o2)ccc1Cl	n	n	67	58	n	n	35	n
CCn1c(=O)c2sccc2n(Cc2cc(C(=O)OC)ccc2OC)c1=O	n	n	n	n	n	n	x	x
COc1ccc(N=C2NC(=O)/C(=C\c3ccco3)S2)cc1	n	n	n	64.3	n	n	36.2	n
Cc1ccc(-c2ccc(OCC(=O)N3CCOCC3)cc2)cc1	n	n	n	n	n	n	x	x
CC(C)[C@H](NC(=O)c1ccco1)C(=O)OCc1cc(=O)n2c(n1)sc1ccccc12	n	n	n	62.7	n	n	39.4	n
CCN(c1ccccc1)S(=O)(=O)c1cc(C(=O)OC(C)C(=O)Nc2ccc3c(c2)OCCO3)ccc1C (centres undefined)	n	u	n	50	n	u	37	n
COc1ccc(C(=O)NC(C)c2nnc(SCc3ccc(Cl)c(Cl)c3)n2C)cc1 (centres undefined)	n	n	81.7	56.8	n	n	60.4	n
Cn1c(SCC(=O)NCc2ccccc2)nnc1-c1ccc(NC(=O)CCc2ccccc2)cc1	n	n	n	57.7	n	n	51.2	n
Cc1ccc(Nc2nc3ccccc3n3nnnc23)cc1	n	n	n	46.3	n	n	n	x
O=[N+]([O-])c1ccccc1S(=O)(=O)Nc1ccc(S(=O)(=O)N2CCCC2)cc1	n	x	x	n	n	x	x	x
COc1ccccc1Oc1ccc(Oc2ccccc2OC)cc1	n	n	n	n	n	n	x	x
CC(=O)NC(CC(=O)NC1CCCCCC1)c1ccccc1 (centres undefined)	n	n	n	45.5	n	n	32.3	n
CC(=O)Nc1ccc(S(=O)(=O)/N=C2/NC(=O)/C(=C\c3ccco3)S2)cc1	n	+	n	59.7	n	88.3	31.6	n
C[C@H]1c2cccc(O)c2C(O)=C2C(=O)C3(O)C(O)=C(C(N)=O)C(=O)[C@@H](N(C)C)[C@@H]3[C@@H](O)[C@@H]21 (some centres undefined)	n	x	x	n	n	x	x	x
CCCN(CC(=O)Nc1ccc(F)c(F)c1F)C(=O)C1=COCCO1	n	x	x	51	n	x	n	x
COc1ccc(NC(C)=O)cc1NC(=O)CSc1nnc(-c2cccnc2)n1C	n	n	n	n	n	n	x	x
O=C(CSc1nccn1-c1ccccc1)NCc1ccc2c(c1)OCO2	n	n	n	n	n	n	x	x
C[C@@H](C(=O)NCc1ccc(S(C)(=O)=O)cc1)[C@@H]1C[C@@]1(C)[C@@H](NC(=O)OCc1ccccc1)c1ccccc1	n	n	n	n	n	n	x	x
O=C(CSc1nnc(-c2ccncc2)n1-c1ccccc1)N1CCN(c2ccc(Cl)cc2)CC1	n	n	93	44	n	n	65	n
CC(=O)Nc1nnc(SCC(=O)NCCOc2ccccc2)s1	n	+	n	56.5	n	+	63.1	n
Cc1cc(C)cc(OCC(=O)N2N=C(c3cccnc3)CC2(O)C(F)(F)F)c1 (centres undefined)	n	n	n	n	n	n	x	x
O=C(OCc1cc(=O)n2c(n1)sc1ccccc12)c1ccc(O)cc1O	n	n	n	61.5	n	n	22.8	n
COc1ccc(NS(=O)(=O)c2ccc3c(c2)[C@H]2C=CC[C@H]2[C@@H](c2ccc(C(=O)O)cc2)N3)cc1	n	+	n	48.7	n	96.7	29.3	n
COc1ccc(Cl)cc1NC(=O)c1cccc(-n2cnnn2)c1	n	x	x	48	n	x	n	n
Cc1cc(/C=C(/C#N)c2nc3ccccc3[nH]2)c(C)n1-c1cc(C(=O)O)cc(C(=O)O)c1	n	n	n	48.9	n	u	41.1	n

From PubChem BioAssay
